Data reported in ChEMBL document CHEMBL4303097 (2020).
Over roughly 1,500 compounds, “Inhibition index” has its median near 0.17; the highest 2% begin near 1.3. The list comes from a sample in which the highest values are over-represented; it also holds similar structures and randomly drawn compounds.

Each compound was assayed on SARS-CoV-2 (assay: Inhibition of cell viability relative to arbidol control (inhibition index > 1 indicates higher activity) measured by fluorescence (OD590nm) in Vero E6 cells infected with SARS-CoV-2 (strain BavPat1) at MOI 0.002 after 72hrs).
Type: functional, Chlorocebus sabaeus, Vero C1008
In the case of `CN1CCc2cccc3c2[C@H]1Cc1ccc(O)c(O)c1-3.CN1CCc2cccc3c2[C@H]1Cc1ccc(O)c(O)c1-3.Cl.Cl.O` [APOMORPHINE HYDROCHLORIDE], the Inhibition index is reported as 0.4481. `O=C(O)Cc1ccccc1Oc1ccc(Cl)cc1Cl` [FENCLOFENAC] was tested, and the Inhibition index was 0.3257. Work on `COc1cc2nc(N3CCN(C(=O)C4CCCO4)CC3)nc(N)c2cc1OC.Cl` (stereo unspecified) yielded an Inhibition index of -0.01131. In the case of `CN1CCN(C(c2ccccc2)c2ccccc2)CC1.Cl` [CYCLIZINE HYDROCHLORIDE], the Inhibition index is reported as 0.3956. Compound `CCOC(=O)c1c(N)sc2c1CCN(Cc1ccccc1)C2.Cl` has an Inhibition index of 0.8505. In the case of `Cl.NCCc1ccc(O)c(O)c1` [DOPAMINE HYDROCHLORIDE], the Inhibition index is reported as 1.056. With `C=C[C@H]1CN2CC[C@H]1C[C@H]2[C@H](OC(=O)OCC)c1ccnc2ccc(OC)cc12` [QUININE ETHYLCARBONATE] the Inhibition index was 0.6435. Work on `C=C1CC[C@@]2(O)[C@H]3Cc4ccc(O)c5c4[C@@]2(CCN3CC2CC2)[C@H]1O5.Cl` [NALMEFENE HYDROCHLORIDE] yielded an Inhibition index of 1.653. Compound `C[C@]12CCC(=O)C=C1CC[C@@H]1[C@@H]2C(=O)C[C@]2(C)C(=O)CC[C@@H]12` [ADRENOTERONE] has an Inhibition index of 0.3653. `CC(C(=O)O)c1ccc(N2CC=CC2)c(Cl)c1` (stereo unspecified) [PIRPROFEN] showed an Inhibition index of 0.2333. For `CC(=O)OCC(=O)[C@@]12OC3(CCCC3)O[C@@H]1C[C@H]1[C@@H]3CCC4=CC(=O)C=C[C@]4(C)[C@@]3(F)[C@@H](O)C[C@@]12C` [AMCINONIDE], the Inhibition index was 0.9715. Work on `Cl.Nc1c2c(nc3ccccc13)CCCC2` [TACRINE HYDROCHLORIDE] yielded an Inhibition index of 1.442. For `CC(=O)OCC(=O)[C@@]1(O)CC[C@H]2[C@@H]3CCC4=CC(=O)CC[C@]4(C)[C@H]3[C@@H](O)C[C@@]21C` [HYDROCORTISONE ACETATE], the Inhibition index was 0.145. `CCC1(c2cccc(O)c2)CCCCN(C)C1.Cl` (stereo unspecified) [MEPTAZINOL HYDROCHLORIDE] was tested, and the Inhibition index was 1.137. `CCN(CC)Cc1cc(Nc2ccnc3cc(Cl)ccc23)ccc1O.Cl.Cl.O.O` [AMODIAQUINE HYDROCHLORIDE] showed an Inhibition index of 0.1282. In the case of `Cl.Nc1nc2ccc(OC(F)(F)F)cc2s1`, the Inhibition index is reported as 0.04491. With `CN1[C@@H]2CC[C@H]1C[C@@H](OC1c3ccccc3CCc3ccccc31)C2.O=C(O)CC(O)(CC(=O)O)C(=O)O` [DEPTROPINE CITRATE] the Inhibition index was -0.3511. With `Cl.Oc1ccc2c3c1O[C@H]1[C@@H](O)CC[C@@]4(O)[C@@H](C2)N(CC2CCC2)CC[C@]314` [NALBUPHINE HYDROCHLORIDE] the Inhibition index was 0.2089. With `CC(=O)O[C@H]1C[C@@H]2CC[C@@H]3[C@H](CC[C@@]4(C)[C@H]3C[C@H]([N+]3(C)CCCCC3)[C@@H]4OC(C)=O)[C@@]2(C)C[C@@H]1[N+]1(C)CCCCC1.[Br-].[Br-]` [PANCURONIUM BROMIDE] the Inhibition index was 0.06422. `Nc1nc(/C(=C/CC(=O)O)C(=O)N[C@@H]2C(=O)N3C(C(=O)O)=CCS[C@H]23)cs1` [CEFTIBUTEN] showed an Inhibition index of 0.07268. With `COc1cccc(N(C)C(=S)Oc2ccc3c(c2)CCCC3)n1` [LIRANAFTATE] the Inhibition index was 0.6869. With `CN(C)N=Nc1[nH]cnc1C(N)=O` the Inhibition index was -0.0106. In the case of `CC[C@H]1OC(=O)[C@H](C)[C@@H](O[C@H]2C[C@@](C)(OC)[C@@H](O)[C@H](C)O2)[C@H](C)[C@@H](O[C@@H]2O[C@H](C)C[C@H](N(C)C)[C@H]2O)[C@](C)(OC)C[C@@H](C)C(=O)[C@H](C)[C@@H](O)[C@]1(C)O` [CLARITHROMYCIN], the Inhibition index is reported as 0.8598. Compound `CCC(=O)O[C@]1(C(=O)CCl)[C@@H](C)C[C@H]2[C@@H]3CCC4=CC(=O)C=C[C@]4(C)[C@@]3(F)[C@@H](O)C[C@@]21C` [CLOBETASOL PROPIONATE] has an Inhibition index of 0.2335. Work on `CNC(=C[N+](=O)[O-])NCCSCc1ccc(CN(C)C)o1.Cl` [RANITIDINE HYDROCHLORIDE] yielded an Inhibition index of 0.09309. In the case of `C#C[C@]1(OC(C)=O)CC[C@H]2[C@@H]3CCC4=CC(=NO)CC[C@@H]4[C@H]3CC[C@@]21CC`, the Inhibition index is reported as -0.3327. In the case of `C=C[C@H]1CN2CC[C@H]1C[C@@H]2[C@@H](O)c1ccnc2ccc(OC)cc12.Cl.O`, the Inhibition index is reported as 1.411. With `CCCCCN(CCCCC)C(=O)C(CCC(=O)[O-])NC(=O)c1ccc(Cl)c(Cl)c1.[Na+]` (stereo unspecified) [LORGLUMIDE SODIUM] the Inhibition index was 0.5123. Work on `O=C([O-])C[C@H](O)C[C@H](O)/C=C/c1c(C2CC2)nc2ccccc2c1-c1ccc(F)cc1.O=C([O-])C[C@H](O)C[C@H](O)/C=C/c1c(C2CC2)nc2ccccc2c1-c1ccc(F)cc1.[Ca+2]` [PITAVASTATIN CALCIUM] yielded an Inhibition index of -0.03681. With `C=CC[C@]1(O)CC[C@H]2[C@@H]3CCC4=CC(=O)CCC4=C3C=C[C@@]21C` [ALTRENOGEST] the Inhibition index was 0.8504. `CC[C@H](C)[C@H](NC(=O)[C@H](Cc1ccc(O)cc1)NC(=O)[C@@H](NC(=O)[C@H](CCCNC(=N)N)NC(=O)[C@@H](N)CC(=O)O)C(C)C)C(=O)N[C@@H](Cc1c[nH]cn1)C(=O)N1CCC[C@H]1C(=O)N[C@@H](Cc1ccccc1)C(=O)O.O=C(O)C(F)(F)F` gave an Inhibition index of 0.4608. `CCCCc1cc2ccccc2c(OCCN(C)C)n1.Cl` [DIMETHISOQUIN HYDROCHLORIDE] gave an Inhibition index of -0.1351. `CC[C@H](C)C(=O)O[C@H]1C[C@@H](C)C=C2C=C[C@H](C)[C@H](CC[C@@H]3C[C@@H](O)CC(=O)O3)[C@H]21` [LOVASTATIN] showed an Inhibition index of -0.07572. `CC[C@H]1OC(=O)[C@H](C)[C@@H](O[C@H]2C[C@@](C)(OC)[C@@H](O)[C@H](C)O2)[C@H](C)[C@@H](O[C@@H]2O[C@H](C)C[C@H](N(C)C)[C@H]2O)[C@](C)(O)C[C@@H](C)CN(C)[C@H](C)[C@@H](O)[C@]1(C)O` [AZITHROMYCIN] gave an Inhibition index of 1.487. Work on `CC1=C(/C=C/C(C)=C/C=C/C(C)=C/C(=O)O)C(C)(C)CCC1` [TRETINOIN] yielded an Inhibition index of 0.999. `CC(=O)[C@H]1CC[C@H]2[C@@H]3CC=C4C[C@@H](O)CC[C@]4(C)[C@H]3CC[C@]12C` [PREGNENOLONE] showed an Inhibition index of 1.659. Compound `CC[C@@H]([C@H](C)O)n1ncn(-c2ccc(N3CCN(c4ccc(OC[C@@H]5CO[C@@](Cn6cncn6)(c6ccc(F)cc6F)C5)cc4)CC3)cc2)c1=O.O` has an Inhibition index of 0.639. With `C[C@]12CC[C@@H]3c4ccc(O)cc4CC[C@H]3[C@@H]1C[C@@H](O)[C@@H]2O` [ESTRIOL] the Inhibition index was 0.6126. Compound `CCC(=O)[C@@]1(C)[C@H](C)C[C@H]2[C@@H]3CCC4=CC(=O)C=C[C@]4(C)[C@H]3[C@@H](O)C[C@@]21C` [RIMEXOLONE] has an Inhibition index of 0.1893. `Nc1nc2[nH]cc(CCc3ccc(C(=O)N[C@@H](CCC(=O)[O-])C(=O)[O-])cc3)c2c(=O)[nH]1.[Na+].[Na+]` [PEMETREXED DISODIUM] gave an Inhibition index of 0.05416. `CN(C)CCCN1c2ccccc2Sc2ccccc21.Cl` [PROMAZINE HYDROCHLORIDE] showed an Inhibition index of 1.161. For `NC(=O)c1cc[n+](CC2=C(C(=O)O)N3C(=O)[C@@H](NC(=O)[C@@H](c4ccccc4)S(=O)(=O)O)[C@H]3SC2)cc1.O.[Na+]`, the Inhibition index was 0.1703. With `Cl.N=C(N)NC(=N)NCCc1ccccc1` [PHENFORMIN HYDROCHLORIDE] the Inhibition index was -0.07157. `COc1cc(NC(C)CCCN)c2ncccc2c1.O=P(O)(O)O.O=P(O)(O)O` (stereo unspecified) [PRIMAQUINE PHOSPHATE] gave an Inhibition index of 0.6817. For `CC/C(=C(\c1ccccc1)c1ccc(OCCN(C)C)cc1)c1ccccc1.O=C(O)CC(O)(CC(=O)O)C(=O)O` [TAMOXIFEN CITRATE], the Inhibition index was -0.1208. `COc1cc(C)c(/C=C/C(C)=C/C=C/C(C)=C/C(=O)O)c(C)c1C` [ACITRETIN] gave an Inhibition index of 0.2609. For `C[C@]12CC[C@H](O)C[C@@H]1CC[C@@H]1[C@@H]2CC[C@]2(C)C(=O)CC[C@@H]12` [EPIANDROSTERONE], the Inhibition index was 1.075. Compound `CCCCC(=O)O[C@H]1CC[C@H]2[C@@H]3CCc4cc(O)ccc4[C@H]3CC[C@]12C` [ESTRADIOL VALERATE] has an Inhibition index of -0.4279. In the case of `CC(C)NCC(O)c1ccc2ccccc2c1.Cl` (stereo unspecified), the Inhibition index is reported as 0.8858. In the case of `CC(C)n1c(/C=C/[C@H](O)C[C@H](O)CC(=O)[O-])c(-c2ccc(F)cc2)c2ccccc21.[Na+]`, the Inhibition index is reported as -0.06663. For `C[C@]12CCC(=O)C=C1CC[C@@H]1[C@@H]2[C@@H](O)C[C@@]2(C)[C@H]1CC[C@]2(O)C(=O)CO` [HYDROCORTISONE], the Inhibition index was 0.1194.
